Active and inactive are the calls of the source.
How the values were obtained:
[1] = system: PRMT1 (protein arginine N-methyltransferase 1); assay: small molecules binding arginine methyltransferase PRMT1 – biochemical, small-molecule microarray, 635 nm fluorescence, primary screen (AID 1088); conditions: higher = more signal;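 note: binding of Prmt1 protein to compounds spotted on small-molecule microarray slides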
[2] = growth effects on S. cerevisiae YJM789 – YJM789 clinical isolate, OD600, 24 h, basal, primary screen (AID 1089); conditions: higher = more signal, called active from +8 up or from −8 down;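 note: growth of clinical yeast isolate S. cerevisiae YJM 789 seeded 1000 cells per well; test concentration not given here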
[3] = S. pombe growth modifiers, basal conditions – strain 972, OD600, 24 h, no modulator, primary screen (AID 1090);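 note: basal condition with compound alone and no growth modifier present; test concentration not given here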; conditions: S. pombe 972 growth, higher = more signal, called active from +8 up or from −8 down
[4] = budding yeast growth modifiers under rapamycin – strain BY4716, OD600, 96 h, primary screen (AID 1091); note: test concentration not given here; conditions: S. cerevisiae BY4716 + rapamycin, higher = more signal, called active from +8 up or from −8 down
[5] = target: Torsin-1A-interacting protein 2 (Homo sapiens) (UniProt Q8NFQ8); assay: small molecules binding lysate-expressed LULL1 – cell lysate, human LULL1 lysate, 635/667 nm fluorescence, primary screen (AID 1092); conditions: small-molecule microarray, hLULL1 lysate binding, 635 nm fluorescence; higher = more signal;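 note: probe is lysate of COS7 cells overexpressing human LULL1; score merges per-feature 667 nm fluorescence with signal-to-noise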
Chain of Torsin-1A-interacting protein 2 (Homo sapiens) (Q8NFQ8 whole entry, looked up): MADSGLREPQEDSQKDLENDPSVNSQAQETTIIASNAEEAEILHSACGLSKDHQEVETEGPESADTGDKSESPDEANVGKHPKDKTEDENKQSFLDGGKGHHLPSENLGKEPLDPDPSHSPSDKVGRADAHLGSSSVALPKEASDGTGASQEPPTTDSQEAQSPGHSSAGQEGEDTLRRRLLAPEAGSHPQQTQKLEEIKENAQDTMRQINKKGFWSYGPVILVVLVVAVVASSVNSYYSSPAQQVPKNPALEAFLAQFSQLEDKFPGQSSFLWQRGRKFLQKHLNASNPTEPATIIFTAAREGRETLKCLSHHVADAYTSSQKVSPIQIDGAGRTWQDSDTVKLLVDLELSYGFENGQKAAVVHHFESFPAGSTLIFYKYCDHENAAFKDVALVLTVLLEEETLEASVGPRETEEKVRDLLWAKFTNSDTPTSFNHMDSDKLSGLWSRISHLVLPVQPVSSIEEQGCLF

[6] = optical density change of DRC41 E. coli – strain DRC41, OD650, 24 h, E. coli filamentation project, primary screen (AID 1093);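 note: MC1000 strain lacking acrAB efflux and sulA so SOS filamentation is blocked; test concentration not given here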; conditions: E. coli DRC41 growth, higher = more signal, called active from +8 up or from −8 down
[7] = probe aLefty2 binding to arrayed compounds – biochemical, biotinylated probe, 635/667 nm fluorescence, primary screen (AID 1094); conditions: small-molecule microarray, higher = more signal;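 note: score merges spot fluorescence near 667 nm with spot signal-to-noise ratio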
[8] = system: Noggin (protein binding on small-molecule microarray); assay: small molecules binding Noggin protein – biochemical, 635/667 nm fluorescence, primary screen (AID 1095); conditions: 635 nm fluorescence, higher = more signal;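 note: score merges 667 nm feature fluorescence with signal to noise over triplicate slides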
[9] = target: Neurogenic locus notch homolog protein 3 (Homo sapiens) (UniProt Q9UM47); assay: small molecules binding NOTCH3 protein – biochemical, 635/667 nm fluorescence, primary screen (AID 1096); conditions: small-molecule microarray, 635 nm fluorescence, higher = more signal
Chain of Neurogenic locus notch homolog protein 3 (Homo sapiens) (Q9UM47 whole entry, looked up): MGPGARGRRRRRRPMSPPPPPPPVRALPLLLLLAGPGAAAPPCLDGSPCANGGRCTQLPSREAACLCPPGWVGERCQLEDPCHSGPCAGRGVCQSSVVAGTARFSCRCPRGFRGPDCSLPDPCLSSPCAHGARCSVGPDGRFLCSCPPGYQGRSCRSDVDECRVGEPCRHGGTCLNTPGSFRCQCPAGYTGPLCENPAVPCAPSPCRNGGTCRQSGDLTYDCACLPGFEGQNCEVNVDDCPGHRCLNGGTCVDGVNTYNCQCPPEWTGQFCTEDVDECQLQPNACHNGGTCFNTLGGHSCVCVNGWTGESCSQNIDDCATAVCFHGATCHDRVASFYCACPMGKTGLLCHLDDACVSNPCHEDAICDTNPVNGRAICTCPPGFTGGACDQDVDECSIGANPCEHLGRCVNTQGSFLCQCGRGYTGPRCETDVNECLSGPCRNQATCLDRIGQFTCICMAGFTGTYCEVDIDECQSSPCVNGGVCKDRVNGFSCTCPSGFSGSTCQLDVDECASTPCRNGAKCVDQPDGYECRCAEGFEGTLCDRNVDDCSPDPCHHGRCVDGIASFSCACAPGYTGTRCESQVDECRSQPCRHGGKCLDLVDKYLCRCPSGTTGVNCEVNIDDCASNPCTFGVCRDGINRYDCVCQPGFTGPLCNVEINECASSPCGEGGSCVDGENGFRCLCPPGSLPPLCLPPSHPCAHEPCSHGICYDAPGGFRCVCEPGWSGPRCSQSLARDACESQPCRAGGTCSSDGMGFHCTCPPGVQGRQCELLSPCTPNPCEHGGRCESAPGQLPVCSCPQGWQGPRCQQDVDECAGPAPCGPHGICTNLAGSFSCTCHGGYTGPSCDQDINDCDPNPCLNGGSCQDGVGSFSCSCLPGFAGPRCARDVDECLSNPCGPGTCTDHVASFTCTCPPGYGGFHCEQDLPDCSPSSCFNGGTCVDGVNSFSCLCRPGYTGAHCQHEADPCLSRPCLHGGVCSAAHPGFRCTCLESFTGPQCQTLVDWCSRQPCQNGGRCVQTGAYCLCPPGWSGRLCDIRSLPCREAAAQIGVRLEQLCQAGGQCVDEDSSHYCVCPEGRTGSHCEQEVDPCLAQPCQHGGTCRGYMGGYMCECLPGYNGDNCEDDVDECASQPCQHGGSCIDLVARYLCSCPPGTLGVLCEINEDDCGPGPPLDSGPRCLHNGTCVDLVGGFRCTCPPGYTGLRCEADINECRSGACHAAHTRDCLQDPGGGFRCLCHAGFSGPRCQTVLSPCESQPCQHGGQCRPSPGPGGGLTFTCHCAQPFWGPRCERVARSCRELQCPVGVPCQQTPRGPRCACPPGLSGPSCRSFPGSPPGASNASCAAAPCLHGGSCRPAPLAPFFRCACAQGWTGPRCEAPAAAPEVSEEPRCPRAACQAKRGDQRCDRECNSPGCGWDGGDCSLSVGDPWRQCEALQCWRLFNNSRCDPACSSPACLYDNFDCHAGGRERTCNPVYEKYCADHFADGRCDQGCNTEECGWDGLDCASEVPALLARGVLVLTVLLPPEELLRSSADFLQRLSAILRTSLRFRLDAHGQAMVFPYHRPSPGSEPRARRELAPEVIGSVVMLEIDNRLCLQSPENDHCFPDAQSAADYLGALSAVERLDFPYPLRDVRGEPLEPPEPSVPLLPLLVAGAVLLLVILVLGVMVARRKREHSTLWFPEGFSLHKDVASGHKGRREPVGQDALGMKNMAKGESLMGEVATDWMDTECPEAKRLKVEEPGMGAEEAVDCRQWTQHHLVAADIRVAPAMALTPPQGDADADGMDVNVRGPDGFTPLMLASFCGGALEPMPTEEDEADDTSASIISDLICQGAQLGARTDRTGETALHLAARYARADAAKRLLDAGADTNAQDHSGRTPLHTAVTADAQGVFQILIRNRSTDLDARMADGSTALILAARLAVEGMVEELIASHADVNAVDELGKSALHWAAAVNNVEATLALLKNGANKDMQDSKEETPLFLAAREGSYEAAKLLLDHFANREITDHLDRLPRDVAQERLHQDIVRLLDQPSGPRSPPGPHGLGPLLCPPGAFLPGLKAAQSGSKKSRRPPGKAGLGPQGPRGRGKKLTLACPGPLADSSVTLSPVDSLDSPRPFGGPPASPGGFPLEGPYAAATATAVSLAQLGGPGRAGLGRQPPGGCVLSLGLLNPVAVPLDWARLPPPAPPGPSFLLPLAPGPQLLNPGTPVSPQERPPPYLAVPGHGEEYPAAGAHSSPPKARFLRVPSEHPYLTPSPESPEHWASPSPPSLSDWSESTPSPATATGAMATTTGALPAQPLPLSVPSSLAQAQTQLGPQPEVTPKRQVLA

[10] = probe aEGFR binding to arrayed compounds – biochemical, biotinylated probe, 635/667 nm fluorescence, primary screen (AID 1097); conditions: small-molecule microarray, higher = more signal;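 note: probe is a biotinylated anti-EGFR antibody binding compounds printed on slides; score combines fluorescence near 667 nm and signal to noise of each spot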
[11] = system: Plasmodium falciparum Sir2 (PF13_0152, Sir2A); assay: Plasmodium falciparum Sir2A binding compounds – biochemical, small-molecule microarray, 635 nm fluorescence, primary screen (AID 1098); conditions: fluorescence 635 nm, higher = more signal;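 note: score merges spot fluorescence intensity with its signal-to-noise ratio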
[12] = probe aDKK1 binding to arrayed compounds – biochemical, biotinylated probe, 635/667 nm fluorescence, primary screen (AID 1099); conditions: small-molecule microarray, higher = more signal;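 note: score merges 667nm spot fluorescence with signal to noise across triplicate slides; reference of the scale not given here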
[13] = probe aCHRDL2 binding to arrayed compounds – biochemical, biotinylated probe, 635/667 nm fluorescence, primary screen (AID 1100); conditions: small-molecule microarray, higher = more signal
[14] = change in splice reporter luminescence, either direction, cell-based, HEK293, spliceosome inhibition project, primary screen (AID 1101); conditions: HEK293 splicing luciferase reporter, 24 h, higher = more signal, called active from +8 up or from −8 down;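 note: HEK293 cells carrying a splicing-competent luciferase reporter gene; test concentration not given here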
[15] = target: Fibroblast growth factor 10 (Homo sapiens) (UniProt O15520); assay: compounds binding fibroblast growth factor 10 – biochemical, small-molecule microarray, 635 nm fluorescence, primary screen (AID 1102); conditions: FGF10 binding, fluorescence 635 nm, higher = more signal
Chain of Fibroblast growth factor 10 (Homo sapiens) (O15520 whole entry, looked up): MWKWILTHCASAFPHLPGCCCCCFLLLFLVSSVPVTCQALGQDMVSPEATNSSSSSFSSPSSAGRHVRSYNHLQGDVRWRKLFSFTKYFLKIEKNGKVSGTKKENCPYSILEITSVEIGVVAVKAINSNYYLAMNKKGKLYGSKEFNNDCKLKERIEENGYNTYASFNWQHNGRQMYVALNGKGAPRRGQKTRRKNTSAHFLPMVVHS

[16] = system: glycogen synthase kinase-3 (GSK3A per assay name; protocol says GSK3B); assay: compounds binding glycogen synthase kinase-3 – biochemical, small-molecule microarray, 635 nm fluorescence, GSK3A, primary screen (AID 1103); conditions: fluorescence 635 nm, higher = more signal; note: the record names both GSK3A and GSK3B
[17] = target: Epidermal growth factor receptor (Homo sapiens) (UniProt P00533); assay: compounds binding epidermal growth factor receptor – biochemical, small-molecule microarray, 635 nm fluorescence, primary screen (AID 1104); conditions: EGFR binding, higher = more signal;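 note: score merges 667 nm emission intensity with spot signal to noise over triplicate slides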
Chain of Epidermal growth factor receptor (Homo sapiens) (P00533 whole entry, looked up): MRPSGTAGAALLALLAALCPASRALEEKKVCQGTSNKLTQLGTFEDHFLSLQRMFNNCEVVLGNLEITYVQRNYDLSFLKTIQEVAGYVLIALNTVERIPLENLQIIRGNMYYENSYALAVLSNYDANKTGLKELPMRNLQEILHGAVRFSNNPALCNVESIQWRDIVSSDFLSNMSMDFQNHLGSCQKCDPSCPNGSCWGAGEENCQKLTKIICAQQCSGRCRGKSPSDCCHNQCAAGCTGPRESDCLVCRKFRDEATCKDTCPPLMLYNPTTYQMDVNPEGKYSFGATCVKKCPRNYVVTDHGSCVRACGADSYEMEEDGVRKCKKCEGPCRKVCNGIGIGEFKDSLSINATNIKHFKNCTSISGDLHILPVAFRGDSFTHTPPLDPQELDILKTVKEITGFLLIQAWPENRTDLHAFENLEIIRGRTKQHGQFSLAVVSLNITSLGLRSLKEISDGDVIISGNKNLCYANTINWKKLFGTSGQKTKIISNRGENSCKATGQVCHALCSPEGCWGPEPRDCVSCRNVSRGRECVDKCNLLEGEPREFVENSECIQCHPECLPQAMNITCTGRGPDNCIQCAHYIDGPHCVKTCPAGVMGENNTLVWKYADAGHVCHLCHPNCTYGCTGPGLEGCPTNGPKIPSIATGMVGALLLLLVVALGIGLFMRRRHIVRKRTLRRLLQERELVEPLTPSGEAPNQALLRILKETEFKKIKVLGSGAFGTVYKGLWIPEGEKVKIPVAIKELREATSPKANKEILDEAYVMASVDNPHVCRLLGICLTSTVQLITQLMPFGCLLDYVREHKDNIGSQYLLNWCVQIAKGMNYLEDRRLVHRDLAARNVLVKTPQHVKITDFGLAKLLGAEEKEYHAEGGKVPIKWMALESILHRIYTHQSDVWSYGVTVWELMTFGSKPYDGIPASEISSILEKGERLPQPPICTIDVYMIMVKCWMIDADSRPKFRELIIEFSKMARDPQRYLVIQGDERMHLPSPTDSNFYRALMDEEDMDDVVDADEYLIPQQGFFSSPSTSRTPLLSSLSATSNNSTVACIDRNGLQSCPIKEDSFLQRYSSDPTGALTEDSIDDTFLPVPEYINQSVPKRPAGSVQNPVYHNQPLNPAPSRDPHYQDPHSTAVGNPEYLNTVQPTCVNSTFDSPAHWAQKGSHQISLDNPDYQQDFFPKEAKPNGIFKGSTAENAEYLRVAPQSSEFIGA

[18] = target: Follistatin-related protein 3 (Homo sapiens) (UniProt O95633); assay: compounds binding follistatin-related protein 3 – biochemical, small-molecule microarray, 635 nm fluorescence, primary screen (AID 1105); conditions: FSTL3 binding, higher = more signal;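 note: score merges emission near 667 nm and signal to noise per printed spot across three slides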
Chain of Follistatin-related protein 3 (Homo sapiens) (O95633 whole entry, looked up): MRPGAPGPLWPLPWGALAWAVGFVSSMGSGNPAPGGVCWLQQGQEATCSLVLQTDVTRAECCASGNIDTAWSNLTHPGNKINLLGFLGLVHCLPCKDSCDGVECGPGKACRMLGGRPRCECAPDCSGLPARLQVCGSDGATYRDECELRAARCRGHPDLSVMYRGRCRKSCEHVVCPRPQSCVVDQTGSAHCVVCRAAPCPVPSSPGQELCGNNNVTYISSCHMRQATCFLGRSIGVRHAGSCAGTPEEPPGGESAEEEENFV

[19] = target: Dickkopf-related protein 1 (Homo sapiens) (UniProt O94907); assay: small molecules binding DKK1 protein – biochemical, small-molecule microarray, 635 nm fluorescence scan, primary screen (AID 1106); conditions: higher = more signal;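 note: score merges emission near 667 nm with signal to noise over three replicate slides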
Chain of Dickkopf-related protein 1 (Homo sapiens) (O94907 whole entry, looked up): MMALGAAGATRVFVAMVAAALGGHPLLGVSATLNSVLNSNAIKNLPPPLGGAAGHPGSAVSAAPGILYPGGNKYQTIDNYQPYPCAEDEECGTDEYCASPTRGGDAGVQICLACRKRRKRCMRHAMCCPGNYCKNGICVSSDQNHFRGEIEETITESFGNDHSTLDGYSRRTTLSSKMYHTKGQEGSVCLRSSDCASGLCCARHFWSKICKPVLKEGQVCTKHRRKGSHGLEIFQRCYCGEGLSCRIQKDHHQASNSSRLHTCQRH

[20] = system: Inhibin beta A chain (activin A); assay: small molecules binding activin A – biochemical, small-molecule microarray, 635 nm fluorescence scan, primary screen (AID 1107); conditions: INHBA, higher = more signal;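 note: mouse activin A protein probed at 4.33 µg/mL on printed slides; score merges bound-protein fluorescence near 667 nm with spot signal-to-noise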

Row | Structure (SMILES) | composite z-score [1] | z-score [2] | z-score [3] | z-score [4] | composite z-score [5] | z-score [6] | composite z-score [7] | composite z-score [8] | composite z-score [9] | composite z-score [10] | composite z-score [11] | composite z-score [12] | composite z-score [13] | z-score [14] | composite z-score [15] | composite z-score [16] | composite z-score [17] | composite z-score [18] | composite z-score [19] | composite z-score [20]
1 | CC(C)CON=C1C[C@@H](O)[C@@H](O)[C@@H]2[C@@H]3C(=O)N(c4ccc(F)cc4F)C(=O)[C@@H]3CC[C@H]12 | 1.55 | -0.254 (inactive) | -0.59 (inactive) | -0.337 (inactive) | 1.63 | -0.385 (inactive) | -0.304 | 0.409 | 1.08 | -0.0512 | 0.256 | -0.212 | -0.509 | -0.972 (inactive) | 0.553 | 0.458 | 0.59 | 0.986 | 0.671 | -0.253
2 | CC(C)(C)N1C(=O)[C@H]2[C@H]3[C@H](O)[C@H](O)CC(=NOCc4ccccc4)[C@H]3CC[C@H]2C1=O | -0.201 | -0.612 (inactive) | -0.925 (inactive) | -0.22 (inactive) | 0.351 | 0.662 (inactive) | 0.439 | -0.616 | -0.288 | -0.125 | 0.0828 | 0.989 | 1.36 | 0.453 (inactive) | 0.0277 | -0.399 | -0.376 | -0.663 | -0.551 | 0.251
3 | COc1ccc(COC(=O)NN=C2C[C@@H](O)[C@@H](O)[C@@H]3[C@@H]4C(=O)N(C5CCCCC5)C(=O)[C@@H]4CC[C@H]23)cc1 | -0.416 | 0.494 (inactive) | 0.586 (inactive) | 0.818 (inactive) | 0.271 | -0.277 (inactive) | 0.432 | -0.752 | -1.19 | -0.242 | -0.378 | 1.07 | 1.47 | 1.3 (inactive) | -0.485 | -0.784 | -0.575 | -0.558 | -1.45 | 0.699
4 | C=CC[C@@H]1C=C[C@H](ON=C[C@@H](C)[C@H](OCc2ccccc2)C(C)C)[C@@H](CO)O1 | 0.261 | -1.46 (inactive) | -3.98 (inactive) | -0.515 (inactive) | 0.602 | 0.15 (inactive) | -0.228 | -0.244 | -0.0585 | -0.146 | 1.07 | -0.5 | -0.353 | 0.305 (inactive) | -0.483 | -0.363 | -0.852 | -0.568 | -0.189 | -0.291
5 | CO[C@H]1COC(=O)CC=C[C@@H](C)[C@H](OC)COC(=O)[C@@H]2CCCN2C(=O)CC=C[C@@H]1C | 1.12 | 0.221 (inactive) | -0.0931 (inactive) | -0.202 (inactive) | -0.328 | 0.619 (inactive) | -0.229 | 1.41 | 0.716 | 0.0115 | 0.686 | -0.382 | -1.14 | 0.308 (inactive) | 0.892 | 0.78 | 1.13 | 1.49 | 1.16 | 1.13
6 | COC(=O)NCC=Cc1nc(CCCO)co1 | -0.227 | 0.084 (inactive) | 0.211 (inactive) | 0.214 (inactive) | 0.39 | 0.423 (inactive) | -0.0139 | 0.501 | 0.903 | 0.0678 | 0.439 | -0.414 | -0.576 | 0.566 (inactive) | 0.534 | 0.926 | 0.581 | 0.887 | 0.617 | 0.163
7 | COc1cccc([C@H]2Oc3ccc(OC)cc3C(=NOC[C@@H](C)[C@H](OCc3ccccc3)C(C)C)[C@@H]2O)c1 | 0.169 | 0.0741 (inactive) | 0.399 (inactive) | 0.588 (inactive) | 0.77 | -0.0364 (inactive) | -0.341 | 0.0758 | 0.0869 | 0.0229 | -0.0088 | 0.197 | 0.101 | -0.171 (inactive) | 0.325 | 0.332 | -0.168 | 0.242 | 0.304 | 0.0185
8 | CC(C)=CCCC(C)=CCON=C1C[C@@H](O)[C@@H](O)[C@@H]2[C@@H]3C(=O)N(C(C)(C)C)C(=O)[C@@H]3CC[C@@H]12 | -0.305 | 0.286 (inactive) | 0.451 (inactive) | 0.361 (inactive) | 0.197 | -0.636 (inactive) | -0.0615 | 0.386 | 0.605 | -0.0594 | 0.263 | 0.0156 | -0.046 | -0.0767 (inactive) | 0.313 | 0.426 | 0.619 | 0.51 | 0.18 | 0.231
9 | Cc1cc2c(nc1C)CCCCN2CC(C)ON=C1[C@H]2CCn3c(=O)n(-c4ccccc4)c(=O)n3[C@H]2[C@H](O)[C@@H]2O[C@H]12 (stereo not given in full) | 0.208 | 0.678 (inactive) | -0.167 (inactive) | 0.103 (inactive) | 0.998 | 0.777 (inactive) | 0.106 | 0.439 | 0.258 | -0.0922 | 0.606 | 0.213 | -0.0869 | 0.718 (inactive) | 1.11 | 0.331 | 0.302 | 1.05 | 0.7 | 1.3
10 | CCOC(=O)[C@H](Cc1ccccc1)NC(=O)CCC1CC(OC(=O)NCCc2ccc(F)cc2)CC2(CCCC(COC(=O)NCCOC)O2)O1 (stereo not given in full) | 1.46 | 0.197 (inactive) | 0.143 (inactive) | -0.16 (inactive) | 1.73 | 0.769 (inactive) | -0.147 | 0.325 | 0.796 | 0.153 | 0.637 | 0.765 | -0.504 | 0.371 (inactive) | 0.984 | 0.614 | 0.856 | 0.969 | 1.13 | 0.163

— PubChem BioAssay
